# Reference: the supplement of paper PMC6555819
# Assays:
# Assay in all cases: PBM binding z-score (relative to random genomic background probes); higher = stronger binding; sequences stand for … in GC…GCGATTGACAGCGTAGAATGAAGG
# [1] = test system: RARb homodimer (NR concentration 270 nM)
# Procedure, shortened: (§1)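 Custom Agilent 4×180K protein-binding microarrays carried double-stranded probes, each with a 34-nt variable region. These regions held direct-repeat seeds, single-nucleotide variants, half-site ablations and random human genomic background sequences. Ligand-free nuclear receptor dimers were incubated on the arrays for 1 h, antibodies against each partner (one per run) detected binding, and scanned fluorescence was regression-normalized. Binding z-scores take the random background probes as reference.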
# [2] = test system: RARg:RXRa (NR concentration 270 nM, RXRa partner concentration 90 nM)
# Procedure, shortened: as §1
# [3] = test system: RARg homodimer (NR concentration 270 nM)
# Procedure, shortened: as §1
# [4] = test system: RXRa DBDmut IVT, anti-RXR (DBD mutation: RXRa K156A/R161A, NR concentration 90 nM)
# Procedure, shortened: as §1
# [5] = test system: RXRa homodimer (NR concentration 180 nM)
# Procedure, shortened: as §1
# [6] = test system: THRa:RXRa (NR concentration 90 nM, RXRa partner concentration 90 nM)
# Procedure, shortened: as §1
# [7] = test system: THRa homodimer (NR concentration 90 nM)
# Procedure, shortened: as §1
# [8] = test system: VDR homodimer (NR concentration 270 nM)
# Procedure, shortened: as §1
Sequence,PBM binding z-score [1],PBM binding z-score [2],PBM binding z-score [3],PBM binding z-score [4],PBM binding z-score [5],PBM binding z-score [6],PBM binding z-score [7],PBM binding z-score [8]
CCTACTGGGCCAAAAGTCATTGATTCCAATGCTC,0.0261,0.13,0.053,0.0698,0.153,-0.256,-0.418,-0.212
ACTAGTTTGTCAGCTGAGGTCACACACAATTCGG,3.94,3.85,3.7,1.98,4.13,4.42,5.24,3.53
CCTCGGAGGACAACAGGAGGTCAGCGCTGCCAGA,3.96,4.12,4.04,0.326,2.28,3.14,1.31,1.13
TCTAGCAGGCCAGAGGGTTACTCAAGAGGTACGG,-0.00314,0.101,0.0155,-0.179,0.47,-0.0959,-1.11,-0.658
GCATATAAGTAATACAAGGTGAAAGTCCGATTGT,0.816,0.308,0.389,0.717,0.568,2.96,0.985,-0.188
TGAATGAGATTATAAGATCAGGGAACGTTGCAAA,-1.01,-0.048,0.172,-1.08,-0.35,-0.424,-1.28,-0.262
TCTAGTTGGTCAGAGGTCACACACTCGAAATGCG,4.5,6.07,5.24,1.92,6.47,3.99,2.52,3.35
ATCTCTAGGTAAAGTTCAGTGATAGATCGATAGA,2.44,2.15,2.58,1.56,1.42,1.2,0.236,2.09
GGAACGAGGGCAAGTTGTTAGCAGAGTTTGATGG,1.42,1.49,1.82,2.39,0.957,1.46,0.187,1.65
TAGCCTAGGTCATCGGGCCAGTATAGTACGCATC,3.22,4.32,4.38,0.957,3.29,2.96,1.16,0.811
GGAACGAGGGCAAGTTGATGGCAGAGTTTGATGG,1.59,1.66,1.92,2.1,1.05,1.34,0.188,1.5
CTCGAAAGGTCGTGCTCCGGTGAGTATACCAAAC,3.04,5.03,3.94,2.08,5.18,3.06,0.517,1.26
CCTACTGGGCCATCAGGCCATTGATATCAACGTT,0.414,-0.00329,0.297,-0.604,-0.42,0.561,0.656,-0.112
GTACCAAGGTGAATAGGTTGTTGATGAGTAGGCG,0.824,1.07,0.763,0.247,0.717,1.55,0.782,0.391
